A short description of experiment [1]: NCI Yeast Anticancer Drug Screen. Data for the rad50 strain (AID 155).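 Note: 0% = growth of vehicle-only cultures of the same strain.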 The conditions noted are these: S. cerevisiae rad50 strain growth inhibition; at 50.0 µM; stronger effect = higher value. The gist of the method:
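DNA repair mutant yeast, compound exposure, growth read-out; inhibition is taken relative to vehicle.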

Experiment [2] is described as follows: NCI Yeast Anticancer Drug Screen. Data for the mec2-1 strain (AID 157). The conditions noted are these: S. cerevisiae mec2-1 strain, at 50.0 µM, stronger effect = higher value. The procedure, abridged: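 Each compound was tested on mec2-1 yeast, a strain altered in DNA damage repair or cell cycle control. Growth inhibition is reported relative to vehicle.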
Experiment [3] is described as follows: NCI Yeast Anticancer Drug Screen. Data for the sgs1 mgt1 strain (AID 161).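 Note: 0% = growth of cultures given vehicle only.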 The conditions noted are these: S. cerevisiae sgs1 mgt1 strain, at 50.0 µM, stronger effect = higher value. The procedure, abridged: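 Test agents were incubated with a DNA-repair-mutant yeast strain. Growth was then read and compared against vehicle-treated controls.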
The nature of experiment [4]: NCI Yeast Anticancer Drug Screen. Data for the cln2 rad14 strain (AID 165).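 Note: 0% = growth equal to vehicle treated cultures.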 As to conditions: S. cerevisiae cln2 rad14 strain, at 50.0 µM, stronger effect = higher value. The procedure, abridged: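 Test compounds were added to cln2 rad14 yeast cultures; inhibition of growth was then determined by comparison with vehicle treatment.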
Experiment [5] is described as follows: NCI Yeast Anticancer Drug Screen. Data for the bub3 strain (AID 167). The conditions noted are these: S. cerevisiae bub3 mutant strain, at 50.0 µM, stronger effect = higher value. The gist of the method: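 In this screen, a yeast mutant lacking normal mitotic checkpoint function is challenged with compound. Relative growth versus vehicle gives the inhibition value.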

A short description of experiment [6]: NCI Yeast Anticancer Drug Screen. Data for the mlh1 rad18 strain (AID 175). The conditions noted are these: S. cerevisiae mlh1 rad18 strain growth inhibition; at 50.0 µM; stronger effect = higher value. The procedure, abridged:
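Inhibition values reflect reduced growth of mutant yeast versus vehicle-treated controls following compound exposure; the mutations affect DNA damage repair.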

This is part of a sample that, as a whole, favours compounds with a hit. Of some 79,000 tested, about 15% had one in any assay. Unmarked numbers belong to inactive results. The source made the active and inactive calls. Cut-off read from the data, not from the text of the source: active = growth inhibition above about 70%; inactive = the rest.

Regarding `O=S(Cc1ccccc1)CC(O)CO` (configuration not stated), the growth inhibition was -24.9% in experiment [1]; 5.95% in experiment [2]; 2.7% in experiment [3]; -41.2% in experiment [4]; 10.3% in experiment [5]; -0.85% in experiment [6].
Take `CN1C(=O)N(C)C2=NC(=O)N(C)C2(C(Cl)(Cl)Cl)C1=O` (configuration not stated): the growth inhibition was 45.3% in experiment [1]; 32.2% in experiment [2]; 47.4% in experiment [3]; 24.6% in experiment [4]; 21.6% in experiment [5]; 58% in experiment [6].
For the compound `Nc1[nH]c(=S)nc2snnc12`, the growth inhibition in experiment [1] was 3%; in experiment [2], -6.6%; in experiment [3], 9.4%; in experiment [4] it was 11.2%; in experiment [5], 3.1%; in experiment [6], 14.8%.
As to `COc1cc(/C=C/C(=O)N[C@@H]2C(=O)N3[C@@H]2SC(C)(C)[C@@H]3C(=O)O)ccc1O`, the growth inhibition in experiment [1] was -7.45%; in experiment [2] it was -11.2%; in experiment [3] it was -7.9%; in experiment [4], -1.55%; in experiment [5], -15.2%; in experiment [6], 6.65%.
As for `O=C(O)/C=C/C(=O)Nc1ccccc1Cl`, the growth inhibition in experiment [1] was 10.4%; in experiment [2], 29.6%; in experiment [3] it was 48.9%; in experiment [4], 0%; in experiment [5], 42.2%; in experiment [6], 21%.
For `CC(C)(C)OC(=O)N/N=C(/N)Cc1ccc(Cl)cc1`, the growth inhibition in experiment [1] is -4.05%; in experiment [2] it was 19.4%; in experiment [3], -6.2%; in experiment [4], -13.9%; in experiment [5] it was -14.2%; in experiment [6], 6.4%.
On to `COc1ccc(C(=O)C(c2ccc(OCc3ccccc3)cc2)c2ccc(OCc3ccccc3)cc2)cc1`, for which the growth inhibition in experiment [1] was 5.4%; in experiment [2], -35.8%; in experiment [3], -6.35%; in experiment [4], 26.9%; in experiment [5] it was -25.7%; in experiment [6], -5.55%.
As for `COC(=O)c1nc(N)nc(C(=O)OC)c1C(=O)c1ccc(Cl)cc1Cl`, the growth inhibition in experiment [1] was 7.25%; in experiment [2], -0.6%; in experiment [3], -15.5%; in experiment [4] it was 3.6%; in experiment [5], -8.3%; in experiment [6] it was -3.25%.
Turning to `CC(C)C1=CC23CCC4C(C)(C(=O)O)CCCC4(C)C2CC1C1C(=O)N(c2ccccc2)C(=O)C13` (configuration not stated), the growth inhibition was -7.45% in experiment [1]; -3.9% in experiment [2]; 1.55% in experiment [3]; 0.7% in experiment [4]; -40% in experiment [5]; 8.65% in experiment [6].
As for `COc1ccc2c(c1)CCCN1Cc3cc(OC)c(OC)cc3CC21` (configuration not stated), the growth inhibition in experiment [1] was -29.7%; in experiment [2], 8.65%; in experiment [3], -33.8%; in experiment [4] it was 14%; in experiment [5] it was -1.1%; in experiment [6] it was -3.9%.
Turning to `NNC(=O)C(=O)N/N=C(\CCC(=O)Nc1ccc(Cl)cc1)Cc1nc2ccccc2s1`, the growth inhibition in experiment [1] was 28.2%; in experiment [2] it was 28.2%; in experiment [3], 30.4%; in experiment [4] it was 9.65%; in experiment [5] it was 12.3%; in experiment [6] it was 36.2%.
With `N#Cc1cccc(CC(O)(c2ccccc2)c2ccccc2)c1`, the growth inhibition in experiment [1] was 19.6%; in experiment [2], 19.9%; in experiment [3], 5.1%; in experiment [4], 11%; in experiment [5] it was 20.5%; in experiment [6], 18.4%.
On to `CCCCC(CC)C(C(C)=O)N(C)C` (configuration not stated), for which the growth inhibition was 33.1% in experiment [1]; -9.45% in experiment [2]; 13.1% in experiment [3]; 8.65% in experiment [4]; 4.45% in experiment [5]; 4.75% in experiment [6].
Consider `COc1ccc(C2(C#N)CCCC2)cc1`, for which the growth inhibition in experiment [1] is 5.8%; in experiment [2] it was 12.4%; in experiment [3], 0.95%; in experiment [4], -30.6%; in experiment [5], 0.7%; in experiment [6], 8.7%.
In the case of `O=C(O)/C=C(/Br)c1ccccc1`, the growth inhibition is -28.9% in experiment [1]; 7.9% in experiment [2]; -13.8% in experiment [3]; -1.55% in experiment [4]; 1.4% in experiment [5]; -24.4% in experiment [6].
On to `N#Cc1ccccc1C#N`, for which the growth inhibition in experiment [1] was -0.8%; in experiment [2] it was -5%; in experiment [3] it was -7.7%; in experiment [4] it was -13.9%; in experiment [5], -4.7%; in experiment [6], -0.4%.
On to `O=C(NO)/C(CC(=O)c1ccc(O)cc1O)=N\O`, for which the growth inhibition in experiment [1] was 4.05%; in experiment [2] it was -5.5%; in experiment [3], -8.65%; in experiment [4] it was -0.7%; in experiment [5], -11.2%; in experiment [6] it was 16.9%.
Regarding `CC1(C)N=C(C(N)=O)c2ncn(CCO)c2N1`, the growth inhibition in experiment [1] was -12.4%; in experiment [2], -34%; in experiment [3] it was -21.6%; in experiment [4], -10.7%; in experiment [5], -9.95%; in experiment [6], -23.4%.
For the compound `O=C1CCCCCCCCC1=O`, the growth inhibition in experiment [1] was 3.5%; in experiment [2], -6.4%; in experiment [3], -11.3%; in experiment [4] it was -4.05%; in experiment [5] it was -12.8%; in experiment [6], -11.2%.
As for `C[C@]12CCC[C@H](O)[C@H]1O2`, the growth inhibition in experiment [1] was -6.45%; in experiment [2] it was 3.25%; in experiment [3], -16.1%; in experiment [4], 0.55%; in experiment [5], 0.5%; in experiment [6], -10.2%.
In the case of `CC(C)(C)CC(C)(C)NCc1ccc(Cl)cc1`, the growth inhibition in experiment [1] was 78.6% (active); in experiment [2], 45%; in experiment [3], 61.3%; in experiment [4], 40.2%; in experiment [5], 65.6%; in experiment [6] it was 60.6%.
`Cc1csc2nc(-c3ccncc3)cn12`: the growth inhibition is 10.7% in experiment [1]; 10.1% in experiment [2]; -14% in experiment [3]; 1.4% in experiment [4]; 37.1% in experiment [5]; 23.1% in experiment [6].
For the compound `COc1cc(C2N3CCCN2CC3)cc(OC)c1OC` (configuration not stated), the growth inhibition in experiment [1] is -3.75%; in experiment [2], 0.35%; in experiment [3], -21.6%; in experiment [4], -3.5%; in experiment [5], -7.75%; in experiment [6], -2.55%.
On to `C1CCC2(CCC34CCCCC3CCCC4)CCCCC2C1` (configuration not stated), for which the growth inhibition in experiment [1] is 99.5% (active); in experiment [2], 99.7% (active); in experiment [3], 99.5% (active); in experiment [4] it was 99.3% (active); in experiment [5] it was 99.5% (active); in experiment [6], 98.2% (active).
`O=C(Nn1c(-c2ccccc2)nc2ccccc2c1=O)c1ccc([N+](=O)[O-])cc1`: the growth inhibition is -1.9% in experiment [1]; 14.6% in experiment [2]; 4.6% in experiment [3]; -1% in experiment [4]; 17.2% in experiment [5]; 13.9% in experiment [6].
On to `Clc1ccccc1-c1c2ccccc2cc2c1ccc1ccccc12`, for which the growth inhibition is -12.1% in experiment [1]; -14.5% in experiment [2]; -7.75% in experiment [3]; -0.85% in experiment [4]; 5.45% in experiment [5]; -4.7% in experiment [6].
For the compound `c1ccc(-c2nsc3ccccc23)cc1`, the growth inhibition in experiment [1] was 14.3%; in experiment [2], -6.35%; in experiment [3], -8.25%; in experiment [4], -31.1%; in experiment [5], -14.8%; in experiment [6], 5.75%.
Take `Nc1cccc(CC(N)C(=O)O)c1` (configuration not stated): the growth inhibition in experiment [1] was -1.95%; in experiment [2], -5.55%; in experiment [3] it was -8.7%; in experiment [4], -44.1%; in experiment [5], -4.5%; in experiment [6], 1.7%.
As to `CN(C)c1ccc(N2C(=S)SC(=Nc3ccccc3)C2=Nc2ccccc2)cc1`, the growth inhibition in experiment [1] is -6%; in experiment [2], -13.6%; in experiment [3], -10.8%; in experiment [4] it was 7.05%; in experiment [5] it was -1.5%; in experiment [6] it was 3.45%.
With `Nc1nc(=O)[nH]c2n[nH]nc12`, the growth inhibition is -18.2% in experiment [1]; -7.15% in experiment [2]; 6.7% in experiment [3]; -3.15% in experiment [4]; -2.35% in experiment [5]; 0.2% in experiment [6].
On to `CCOC(=O)C(=C/C=C/NCCc1c[nH]c2ccccc12)C(=O)OCC`, for which the growth inhibition in experiment [1] was -23.1%; in experiment [2] it was -44.5%; in experiment [3], -20.8%; in experiment [4], -10.2%; in experiment [5], -15.2%; in experiment [6] it was -26.2%.
Turning to `COC(=O)/C=C(/C=C1/C(C#N)=C(N)N(c2ccc(Cl)cc2)C1(C)/C(=C/C(=O)OC)C(=O)OC)C(=O)OC` (configuration not stated), the growth inhibition in experiment [1] was -3.15%; in experiment [2], -11.4%; in experiment [3], 2.5%; in experiment [4] it was 6.95%; in experiment [5], 21.8%; in experiment [6], 10.7%.
As to `Nc1ccc(C2=Nc3ccccc3SC(c3ccccc3O)C2)cc1` (configuration not stated), the growth inhibition was 24.8% in experiment [1]; 13.5% in experiment [2]; 11.5% in experiment [3]; 19% in experiment [4]; 50.8% in experiment [5]; 6% in experiment [6].
For the compound `Cc1nnsc1-c1nc2ccccc2[nH]1`, the growth inhibition in experiment [1] was 22.2%; in experiment [2], 1.95%; in experiment [3], 9.35%; in experiment [4], 20.1%; in experiment [5], 32.5%; in experiment [6], 38.4%.
Regarding `CSc1ccc(NC(=O)c2ccc([N+](=O)[O-])cc2)cc1`, the growth inhibition in experiment [1] was -1.1%; in experiment [2], 5.6%; in experiment [3], 10.3%; in experiment [4] it was -13.3%; in experiment [5], 25.9%; in experiment [6], 3.05%.
On to `O=C(O)CSCCOCCSCC(=O)O`, for which the growth inhibition in experiment [1] was -15.9%; in experiment [2], -54%; in experiment [3], -17.1%; in experiment [4], 12.1%; in experiment [5], -16.3%; in experiment [6], -15.6%.
In the case of `CC[O-].CC[O-].O=C([CH-]C(=O)c1ccccc1)CCCCCCCCC(=O)[CH-]C(=O)c1ccccc1.[Ti+4]`, the growth inhibition in experiment [1] is -37.5%; in experiment [2], -22.3%; in experiment [3] it was 5.1%; in experiment [4], 13.2%; in experiment [5], 2.85%; in experiment [6], 0.5%.

Values taken from PubChem BioAssay (NCI).
